Experimental data published in PubChem BioAssay (Tox21).
Records with an inconclusive call do not appear. Entries that show only a call come without a potency. Calls of active or inactive are those of the source. Unless noted, calls follow the shape of the dose curve; as a rule, active = well fitted curve in the direction sought with a large enough effect in the repeat runs; inconclusive = weak or mixed curves; inactive = no such curve, though single readings can be large; an effect the other way counts as inactive or inconclusive.

Legend:
[1] = qHTS assay to identify small molecule antagonists of the sonic hedgehog signaling (Shh) pathway (AID 1259369; calls by dose curve; also: nearly all actives have a fitted effect of over 45% in size)
Procedure, shortened: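 Conditioned medium drives Shh signalling in 3T3Gli1-Luc cells; compounds in DMSO co-applied, 24hr at 37 C, then luciferase luminescence.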

[2] = qHTS assay to identify small molecule antagonists of the estrogen receptor beta (ER-beta) signaling pathway - cell viability counter screen (AID 1259382); also: series mostly up to about 92 µM; nearly all actives have a fitted effect of over 55% in size
Procedure, shortened: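 Agonist-stimulated (1nM E2) ER-beta-UAS-bla HEK293T cells are incubated with library compounds for 16 hr at 37C. Cell viability is then assessed in the reporter-assay wells by adding CellTiter-Glo and reading luminescence after 30 min.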

[3] = target: Estrogen receptor (Homo sapiens) (UniProt P03372); experiment: qHTS assay to identify small molecule agonists of the estrogen receptor alpha (ER-alpha) signaling pathway in the presence of an antagonist (AID 1259383; calls by dose curve; also: top concentration of the series differs between compounds; nearly all actives have a fitted effect of over 15% in size)
Sequence of Estrogen receptor (Homo sapiens) (P03372 whole entry, looked up): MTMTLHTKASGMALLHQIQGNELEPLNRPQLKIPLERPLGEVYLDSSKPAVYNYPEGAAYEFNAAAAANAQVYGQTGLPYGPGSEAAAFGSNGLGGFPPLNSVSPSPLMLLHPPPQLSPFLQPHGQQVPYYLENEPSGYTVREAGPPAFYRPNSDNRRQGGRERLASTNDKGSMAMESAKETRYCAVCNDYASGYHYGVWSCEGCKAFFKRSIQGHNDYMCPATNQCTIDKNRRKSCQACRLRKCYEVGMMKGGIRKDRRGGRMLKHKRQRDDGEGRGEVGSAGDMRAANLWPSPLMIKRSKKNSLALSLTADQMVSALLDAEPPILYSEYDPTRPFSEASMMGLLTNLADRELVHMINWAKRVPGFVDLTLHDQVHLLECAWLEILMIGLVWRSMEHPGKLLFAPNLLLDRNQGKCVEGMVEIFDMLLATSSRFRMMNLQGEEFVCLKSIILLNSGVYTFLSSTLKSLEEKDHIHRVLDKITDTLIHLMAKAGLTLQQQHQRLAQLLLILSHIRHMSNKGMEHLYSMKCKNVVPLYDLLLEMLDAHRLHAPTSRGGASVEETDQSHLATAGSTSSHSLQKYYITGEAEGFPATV
Procedure, shortened: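 Using VM7Luc4E2 cells seeded 24hr before treatment, antagonist ICI-182,780 (10.0nM final) was added, followed by compounds at 15 concentrations. Plates incubated 22hr; ONE-Glo luminescence quantified reporter activity.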

[4] = qHTS assay to identify small molecule agonists or antagonists of the thyroid stimulating hormone receptor (TSHR) signaling pathway - wild type cell line counter screen (AID 1259384; calls by dose curve)
Procedure, shortened: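 Wild-type Hek293 cells, 800/well, 18 h at 37C, then compound with Ro20-1724 for 30 min RT. cAMP by HTRF (cAMP-d2/anti-cAMP cryptate), 1 h RT, fluorescence read. 15 concentrations, triplicates.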

[5] = target: Thyrotropin receptor (Homo sapiens) (UniProt P16473); experiment: qHTS assay to identify small molecule antagonists of the thyroid stimulating hormone receptor (TSHR) signaling pathway (AID 1259385; calls by dose curve; also: nearly all actives have a fitted effect of over 20% in size)
Sequence of Thyrotropin receptor (Homo sapiens) (P16473 whole entry, looked up): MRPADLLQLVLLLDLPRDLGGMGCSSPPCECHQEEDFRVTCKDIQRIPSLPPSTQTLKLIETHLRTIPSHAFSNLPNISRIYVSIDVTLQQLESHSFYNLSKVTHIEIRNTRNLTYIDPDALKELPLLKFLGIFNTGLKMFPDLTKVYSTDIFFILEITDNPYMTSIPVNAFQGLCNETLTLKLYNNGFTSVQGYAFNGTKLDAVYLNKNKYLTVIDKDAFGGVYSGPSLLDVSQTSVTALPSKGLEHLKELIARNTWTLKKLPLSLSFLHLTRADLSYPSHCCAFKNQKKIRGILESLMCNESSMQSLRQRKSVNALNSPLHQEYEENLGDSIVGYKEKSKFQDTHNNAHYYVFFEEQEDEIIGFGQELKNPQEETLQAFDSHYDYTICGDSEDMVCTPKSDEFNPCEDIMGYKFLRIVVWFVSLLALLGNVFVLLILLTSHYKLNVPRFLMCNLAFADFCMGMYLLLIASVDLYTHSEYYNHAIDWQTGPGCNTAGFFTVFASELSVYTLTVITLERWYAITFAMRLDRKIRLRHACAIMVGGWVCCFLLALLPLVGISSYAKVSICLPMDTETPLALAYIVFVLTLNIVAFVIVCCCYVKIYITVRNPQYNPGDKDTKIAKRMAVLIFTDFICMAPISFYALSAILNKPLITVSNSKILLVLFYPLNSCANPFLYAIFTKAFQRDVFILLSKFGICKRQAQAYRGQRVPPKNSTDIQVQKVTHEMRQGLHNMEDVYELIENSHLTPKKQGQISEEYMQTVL
Procedure, shortened: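 TSHR-HEK293 cells (800/well) plated 18 h, then compounds with Ro20-1724 and TSH at 1.5 ng/mL final, 30 min at room temperature. cAMP quantified by HTRF (cAMP-d2/anti-cAMP-cryptate, 1 h); 15 concentrations in triplicate.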

[6] = qHTS assay to identify small molecule agonists of the estrogen receptor alpha (ER-alpha) signaling pathway in the presence of an antagonist - cell viability counter screen (AID 1259386);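 also: cells exposed to compounds for 22 h at 37 °C before the viability read; nearly all actives have a fitted effect of over 30% in size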; also: potency is read from the fitted curve at half-maximal effect
Procedure, shortened: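 ICI-182,780 at 10.0nM final accompanies the compound titration (15 concentrations, 22hr, 37C) on VM7Luc4E2 cells. The CellTiter-Fluor fluorescence readout runs in the same wells as the luciferase assay.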

[7] = target: Progesterone receptor (Homo sapiens) (UniProt P06401); experiment: qHTS assay to identify small molecule agonists of the progesterone receptor (PR) signaling pathway (AID 1346784; calls by dose curve; also: nearly all actives have a fitted effect of over 30% in size)
Sequence of Progesterone receptor (Homo sapiens) (P06401 whole entry, looked up): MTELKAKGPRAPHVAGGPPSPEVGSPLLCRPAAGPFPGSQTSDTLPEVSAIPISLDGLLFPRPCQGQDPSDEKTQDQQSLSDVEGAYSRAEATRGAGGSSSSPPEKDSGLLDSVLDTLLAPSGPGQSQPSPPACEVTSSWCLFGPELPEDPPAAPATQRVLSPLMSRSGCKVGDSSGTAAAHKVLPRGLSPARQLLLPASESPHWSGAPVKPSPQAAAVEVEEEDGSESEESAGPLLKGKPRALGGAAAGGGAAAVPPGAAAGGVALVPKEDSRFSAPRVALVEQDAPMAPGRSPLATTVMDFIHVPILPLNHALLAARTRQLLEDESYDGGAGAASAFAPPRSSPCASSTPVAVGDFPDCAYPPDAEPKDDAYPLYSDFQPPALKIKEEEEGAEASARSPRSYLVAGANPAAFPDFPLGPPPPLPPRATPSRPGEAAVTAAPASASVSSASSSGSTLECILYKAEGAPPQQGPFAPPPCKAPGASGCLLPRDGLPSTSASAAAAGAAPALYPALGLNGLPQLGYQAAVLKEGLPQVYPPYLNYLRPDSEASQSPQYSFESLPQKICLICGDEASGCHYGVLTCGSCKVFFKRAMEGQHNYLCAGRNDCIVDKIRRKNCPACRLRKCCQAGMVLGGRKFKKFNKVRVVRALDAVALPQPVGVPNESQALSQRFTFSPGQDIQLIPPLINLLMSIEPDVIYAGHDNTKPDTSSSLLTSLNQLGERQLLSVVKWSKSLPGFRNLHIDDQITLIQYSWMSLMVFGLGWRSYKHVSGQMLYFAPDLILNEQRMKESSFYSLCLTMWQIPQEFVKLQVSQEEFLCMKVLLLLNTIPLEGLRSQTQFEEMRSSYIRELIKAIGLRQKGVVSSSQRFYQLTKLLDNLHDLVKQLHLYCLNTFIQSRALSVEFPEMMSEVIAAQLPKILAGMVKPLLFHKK
Procedure, shortened: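 Compounds were tested for PR agonism in HEK 293T cells bearing a beta-lactamase gene under UAS control. Treatment lasted 16 hr at 37C; signal came from fluorescence of a FRET substrate.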

[8] = target: Progesterone receptor (Homo sapiens) (UniProt P06401); experiment: qHTS assay to identify small molecule antagonists of the progesterone receptor (PR) signaling pathway (AID 1346795; active = well fitted inhibition curve with a large enough effect in the signal ratio in the repeat runs, not every such curve was filed as active; the % refers to the signal ratio; also: potency is read from the fitted curve at half-maximal effect)
Procedure, shortened: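 In HEK293T cells bearing the PR-UAS-bla reporter, compound effects on promegestone-driven (1 nM) beta-lactamase expression are assessed after 16 hr using a fluorescent FRET substrate incubated 2 hr at room temperature.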

[9] = qHTS assay to identify small molecule agonists of the progesterone receptor (PR) signaling pathway - cell viability counter screen (AID 1346799; calls by dose curve; also: nearly all actives have a fitted effect of over 45% in size; also: potency is read from the fitted curve at half-maximal effect)
Procedure, shortened: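 Here, 3,000 PR-UAS-bla HEK293T cells per well were treated with compounds for 16 hr after a 6 hr preincubation at 37C and 5% CO2; cell viability is the CellTiter-Glo luminescence signal.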

[10] = qHTS assay to identify small molecule antagonists of the TGF-beta/Smad signaling pathway - cell viability counter screen (AID 1346824); also: nearly all actives have a fitted effect of over 50% in size
Procedure, shortened: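 SBE-bla HEK 293T cells, incubated overnight, then compound plus 0.25 ng/mL TGF-beta1 (stock added) for 5 hr at 37 C. Viability was read in the same wells by CellTiter-Glo luminescence after 30 min at room temperature.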

[11] = qHTS assay to identify small molecule agonists of the TGF-beta/Smad signaling pathway - cell viability counter screen (AID 1346829); also: top concentration of the series differs between compounds; nearly all actives have a fitted effect of over 45% in size
Procedure, shortened: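 Cytotoxicity counter screen: CellTiter-Glo luminescence (30 min, room temperature) measured in the SBE-bla HEK 293T reporter wells after 5 hr compound treatment at 37 C and the 2 hr substrate step.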

[12] = qHTS assay to identify small molecule agonists of the TGF-beta/Smad signaling pathway (AID 1346859; active = well fitted activation curve with a large enough effect in the signal ratio in the repeat runs, not every such curve was filed as active; the % refers to the signal ratio; also: series mostly up to about 77 µM)
Procedure, shortened: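 Each well held 4,000 SBE-bla HEK 293T cells incubated overnight before compound addition; 5 hr later the cleavable FRET substrate went on for 2 hr at room temperature, and fluorescence was read at two emissions.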

[13] = target: Thyrotropin-releasing hormone receptor (Homo sapiens) (UniProt P34981); experiment: qHTS assay to identify small molecule antagonists of the thyrotropin-releasing hormone receptor (TRHR) signaling pathway (AID 1346877; active = well fitted inhibition curve with a large enough effect in the repeat runs, not every such curve was filed as active; also: series mostly up to about 51 µM)
Sequence of Thyrotropin-releasing hormone receptor (Homo sapiens) (P34981 whole entry, looked up): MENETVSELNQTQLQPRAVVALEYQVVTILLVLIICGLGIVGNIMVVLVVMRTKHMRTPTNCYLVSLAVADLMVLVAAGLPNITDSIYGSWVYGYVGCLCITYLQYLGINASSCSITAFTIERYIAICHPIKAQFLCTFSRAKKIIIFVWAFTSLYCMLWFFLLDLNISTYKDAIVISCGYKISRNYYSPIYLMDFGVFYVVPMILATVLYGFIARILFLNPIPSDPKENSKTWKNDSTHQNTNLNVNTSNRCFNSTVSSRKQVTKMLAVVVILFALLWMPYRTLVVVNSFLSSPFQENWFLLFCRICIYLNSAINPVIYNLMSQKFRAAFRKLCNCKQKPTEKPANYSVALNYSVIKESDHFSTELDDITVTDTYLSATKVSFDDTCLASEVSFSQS
Procedure, shortened: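 Screening used HEK293 cells engineered with TRHR, with a brief 5 min room-temperature compound exposure preceding addition of TRH to 1 nM. The read-out was kinetic calcium-dye fluorescence, concentration-response from 15 doses in triplicate.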

[14] = target: Thyrotropin-releasing hormone receptor (Homo sapiens) (UniProt P34981); experiment: qHTS assay to identify small molecule agonists of the thyrotropin-releasing hormone receptor (TRHR) signaling pathway (AID 1346891; calls by dose curve; also: series mostly up to about 58 µM)
Procedure, shortened: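 Screening of agonists relied on calcium signalling in HEK293 cells expressing human TRHR: dye loading 2 h at 37 °C preceded compound addition and a 3-min fluorescence time course.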

[15] = qHTS assay to identify small molecule agonists of the estrogen receptor beta (ER-beta) signaling pathway - cell viability counter screen (AID 1259380); also: nearly all actives have a fitted effect of over 30% in size; also: potency is read from the fitted curve at half-maximal effect
Procedure, shortened: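 Cells used were ER-beta-UAS-bla HEK293T in medium with 2% charcoal-stripped FBS. They were treated for 16 hr at 37C. Viability came from CellTiter-Glo luminescence.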

[16] = target: Estrogen receptor beta (Homo sapiens) (UniProt Q92731); experiment: qHTS assay to identify small molecule agonists of the estrogen receptor beta (ER-beta) signaling pathway (AID 1259377; active = well fitted activation curve with a large enough effect in the signal ratio in the repeat runs, not every such curve was filed as active; the % refers to the signal ratio)
Sequence of Estrogen receptor beta (Homo sapiens) (Q92731 whole entry, looked up): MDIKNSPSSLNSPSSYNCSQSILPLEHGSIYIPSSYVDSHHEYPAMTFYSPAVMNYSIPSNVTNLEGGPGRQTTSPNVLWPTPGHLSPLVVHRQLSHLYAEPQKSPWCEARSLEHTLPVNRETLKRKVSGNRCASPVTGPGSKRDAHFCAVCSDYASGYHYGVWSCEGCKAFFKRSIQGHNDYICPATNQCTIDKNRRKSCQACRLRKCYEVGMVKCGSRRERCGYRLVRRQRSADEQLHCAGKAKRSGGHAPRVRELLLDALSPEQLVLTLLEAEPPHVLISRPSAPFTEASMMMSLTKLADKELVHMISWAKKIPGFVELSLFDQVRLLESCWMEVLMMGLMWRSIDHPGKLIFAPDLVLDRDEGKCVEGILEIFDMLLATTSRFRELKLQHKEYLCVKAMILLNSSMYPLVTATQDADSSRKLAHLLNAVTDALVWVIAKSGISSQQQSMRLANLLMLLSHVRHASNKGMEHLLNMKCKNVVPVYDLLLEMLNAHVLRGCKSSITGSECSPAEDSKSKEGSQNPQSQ
Procedure, shortened: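 Read-out: beta-lactamase FRET fluorescence. Cell line: ER-beta-UAS-bla HEK293T in 2% charcoal-stripped FBS. Exposure: 16 hr at 37C. Substrate step: 2 h at room temperature.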

[17] = target: Estrogen receptor beta (Homo sapiens) (UniProt Q92731); experiment: qHTS assay to identify small molecule antagonists of the estrogen receptor beta (ER-beta) signaling pathway (AID 1259378; active = well fitted inhibition curve with a large enough effect in the signal ratio in the repeat runs, not every such curve was filed as active; the % refers to the signal ratio)
Procedure, shortened: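 ER-beta-UAS-bla HEK293T cells in 2% charcoal-stripped FBS medium treated with compound plus 1nM final 17-beta-estradiol for 16 hr at 37C. Beta-lactamase reporter read by FRET substrate fluorescence after 2 hours at room temperature.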

[18] = qHTS assay to identify small molecule agonists of the androgen receptor (AR) signaling pathway in the presence of an antagonist - cell viability counter screen (AID 1259379); also: nearly all actives have a fitted effect of over 25% in size; also: potency is read from the fitted curve at half-maximal effect
Procedure, shortened: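 A CellTiter-Fluor read-out measured viability of MDA-kb2 reporter cells (MMTV promoter with AR and GR response elements). Treatment: nilutamide 3.0uM final with compounds at 15 concentrations, 16 hr, 37C, 0% CO2.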

[19] = target: Androgen receptor (Homo sapiens) (UniProt P10275); experiment: qHTS assay to identify small molecule agonists of the androgen receptor (AR) signaling pathway in the presence of an antagonist (AID 1259381; calls by dose curve; also: nearly all actives have a fitted effect of over 15% in size; also: potency is read from the fitted curve at half-maximal effect)
Sequence of Androgen receptor (Homo sapiens) (P10275 whole entry, looked up): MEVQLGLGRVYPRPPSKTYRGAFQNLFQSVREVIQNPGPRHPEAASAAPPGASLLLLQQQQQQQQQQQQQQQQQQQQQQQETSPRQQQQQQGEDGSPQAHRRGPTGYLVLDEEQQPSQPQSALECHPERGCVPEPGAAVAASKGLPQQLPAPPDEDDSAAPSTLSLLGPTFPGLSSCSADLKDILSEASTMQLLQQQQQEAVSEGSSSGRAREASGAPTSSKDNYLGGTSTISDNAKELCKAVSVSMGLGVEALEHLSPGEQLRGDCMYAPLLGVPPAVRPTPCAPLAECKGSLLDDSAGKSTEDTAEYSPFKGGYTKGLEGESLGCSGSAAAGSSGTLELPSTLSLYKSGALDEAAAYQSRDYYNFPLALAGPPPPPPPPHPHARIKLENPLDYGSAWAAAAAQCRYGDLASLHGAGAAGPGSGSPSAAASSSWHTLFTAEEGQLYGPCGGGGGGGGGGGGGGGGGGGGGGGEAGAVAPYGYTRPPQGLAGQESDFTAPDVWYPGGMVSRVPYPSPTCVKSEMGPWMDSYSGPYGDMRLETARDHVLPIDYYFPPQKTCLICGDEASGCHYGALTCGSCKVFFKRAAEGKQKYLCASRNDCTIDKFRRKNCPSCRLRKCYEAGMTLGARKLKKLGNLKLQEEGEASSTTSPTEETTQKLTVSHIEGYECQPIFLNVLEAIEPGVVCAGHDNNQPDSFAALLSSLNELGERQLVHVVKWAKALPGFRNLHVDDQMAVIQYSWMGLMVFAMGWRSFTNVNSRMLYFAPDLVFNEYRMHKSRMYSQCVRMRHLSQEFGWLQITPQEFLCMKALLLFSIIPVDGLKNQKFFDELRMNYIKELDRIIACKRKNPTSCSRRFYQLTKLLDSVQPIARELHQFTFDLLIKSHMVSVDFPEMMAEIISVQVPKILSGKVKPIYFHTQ
Procedure, shortened: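 Using human MDA-kb2 cells with an MMTV promoter–luciferase construct (AR and GR response elements), agonist activity is scored under 3.0uM nilutamide (final) co-treatment; 16hr incubation, 37C, luminescence readout via ONE-Glo.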

[20] = qHTS assay to identify small molecule antagonists of the progesterone receptor (PR) signaling pathway - cell viability counter screen (AID 1346798); also: nearly all actives have a fitted effect of over 50% in size; also: potency is read from the fitted curve at half-maximal effect
Procedure, shortened: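 Following a 4 hr attachment, PR-UAS-bla HEK293T cells in charcoal-stripped FBS medium were exposed to compounds with R5020 for 16 hr; CellTiter-Glo was added and luminescence read after 30 min at room temperature.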

Compound | Potency [1] | Potency [2] | Potency [3] | Potency [4] | Potency [5] | Potency [6] | outcome [7] | Potency [8] | Potency [9] | Potency [10] | Potency [11] | outcome [12] | outcome [13] | Potency [14] | Potency [15] | Potency [16] | Potency [17] | Potency [18] | Potency [19] | Potency [20]
Cc1ccccc1N=Nc1ccc(N=Nc2c(O)ccc3ccccc23)c(C)c1 | inactive | inactive | inactive | inactive | inactive | inactive | inactive | inactive | inactive | inactive | inactive | inactive | inactive | inactive | – | – | – | – | – | –
CCCCCCCCN(C)C | inactive | inactive | inactive | inactive | inactive | inactive | inactive | inactive | inactive | inactive | inactive | inactive | inactive | inactive | inactive | – | – | – | – | –
CN(c1nccc(=O)[nH]1)C1CCN(c2nc3ccccc3n2Cc2ccc(F)cc2)CC1 | inactive | inactive | inactive | – | inactive | inactive | – | inactive | inactive | inactive | inactive | inactive | inactive | inactive | – | – | – | – | – | –
O=C(Cl)c1ccc([N+](=O)[O-])cc1 | – | inactive | inactive | inactive | inactive | inactive | – | – | inactive | inactive | inactive | inactive | inactive | inactive | inactive | inactive | inactive | inactive | inactive | –
c1ccc(-c2nc[nH]c2-c2ccccc2)cc1 | – | inactive | – | inactive | inactive | inactive | – | – | inactive | inactive | inactive | inactive | inactive | inactive | inactive | inactive | – | inactive | – | inactive
CN1CCN(C2=Nc3cc(Cl)ccc3Nc3ccccc32)CC1 | – | – | inactive | – | inactive | inactive | inactive | 23.7 µM (active) | inactive | inactive | inactive | inactive | inactive | inactive | 29.8 µM (active) | inactive | – | inactive | – | –
Cc1cc(CC(=O)O)c(C)n1-c1ccc(Cl)cc1 | – | inactive | – | inactive | inactive | inactive | – | inactive | inactive | inactive | inactive | inactive | inactive | inactive | – | inactive | – | inactive | – | –
CC(CN)CCCN (stereo not given) | – | inactive | inactive | inactive | inactive | inactive | inactive | inactive | inactive | inactive | inactive | inactive | inactive | inactive | inactive | inactive | – | inactive | – | inactive
c1ccc(OCc2ccc(CCCN3CCOCC3)cc2)cc1 | – | – | inactive | inactive | inactive | – | inactive | – | – | inactive | inactive | inactive | inactive | inactive | inactive | inactive | – | 29.8 µM (active) | inactive | –
CN(C(=O)CCCOc1ccc2[nH]c(=O)ccc2c1)C1CCCCC1 | – | inactive | – | inactive | inactive | inactive | inactive | – | – | inactive | inactive | – | inactive | inactive | inactive | inactive | – | inactive | – | –
CC[C@]12CCCN3CCc4c(n(c5ccccc45)C(=O)C1)[C@@H]32 | – | – | – | – | inactive | inactive | inactive | 13.3 µM (active) | inactive | inactive | inactive | inactive | – | – | – | inactive | inactive | – | 29.8 µM (active) | –
C=Cc1c(C)c2cc3[nH]c(cc4nc(cc5nc(cc1[nH]2)C(C)=C5CCC(=O)O)C(CCC(=O)O)=C4C)c(C)c3C=C | – | inactive | inactive | inactive | inactive | 26.6 µM (active) | – | inactive | inactive | inactive | inactive | inactive | inactive | inactive | inactive | inactive | inactive | 21.1 µM (active) | – | –
CC(=O)[C@@]1(O)CC[C@H]2[C@@H]3C[C@H](C)C4=CC(=O)CC[C@]4(C)[C@H]3CC[C@@]21C | – | inactive | inactive | inactive | inactive | inactive | – | – | – | inactive | inactive | inactive | – | – | – | – | – | – | – | inactive
Cc1ccc(O)c([C@H](CCN(C(C)C)C(C)C)c2ccccc2)c1 | – | – | – | inactive | inactive | – | inactive | inactive | – | inactive | inactive | inactive | inactive | – | 26.6 µM (active) | inactive | inactive | – | – | –
NCCCOCCOCCOCCCN | – | – | inactive | – | inactive | inactive | inactive | – | 8.63 µM (active) | inactive | inactive | inactive | inactive | inactive | – | – | – | – | – | 9.69 µM (active)
CCCCOc1ccc(CC(=O)NO)cc1 | – | – | – | inactive | inactive | – | – | – | – | inactive | inactive | inactive | – | – | 9.44 µM (active) | – | – | inactive | – | –
CCCCCCCCCCCCCCCC(=O)OC/C=C(C)/C=C/C=C(C)/C=C/C1=C(C)CCCC1(C)C | – | inactive | – | – | inactive | inactive | inactive | inactive | inactive | inactive | inactive | inactive | inactive | inactive | – | – | – | inactive | – | inactive
CC(C)(C)c1cc(CO)cc(C(C)(C)C)c1O | – | inactive | inactive | – | inactive | inactive | inactive | – | – | inactive | inactive | inactive | inactive | inactive | – | inactive | – | inactive | – | inactive
CN1CCC(OC(c2ccccc2)c2ccccc2)CC1 | – | inactive | inactive | inactive | inactive | inactive | inactive | inactive | – | inactive | inactive | inactive | inactive | inactive | inactive | – | – | inactive | – | –
CN(C)CCCNCCCN | – | inactive | inactive | inactive | inactive | inactive | – | – | inactive | inactive | inactive | inactive | inactive | inactive | – | inactive | inactive | inactive | – | inactive
